Measurements reported in PubChem BioAssay AID504333 (National Center for Advancing Translational Sciences (NCATS), 2011).
The whole screen tested about 360,000 compounds, of which about 16,000 (4.4%) were called active. About 9% were inconclusive and are not listed. Calls follow the shape of the dose curve; as a rule, active = well fitted inhibition curve with a large enough effect; inconclusive = small, poorly fitted or top-dose-only effect; inactive = no such curve, though single readings can be large or run the other way. Shown is part of a subset that was picked to be rich in actives. Where a call stands in place of a potency, no number is given.

Biological target: Bromodomain adjacent to zinc finger domain protein 2B (Homo sapiens) (UniProt Q9UIF8)
Test: qHTS Assay for Inhibitors of BAZ2B; also: nearly all actives have a fitted effect of over 60% in size
Settings: AlphaScreen BAZ2B-H3K14Ac peptide displacement; series mostly up to 114 µM
From the text: BAZ2B (bromodomain adjacent to zinc finger domain, 2B) belongs to a family of ubiquitously expressed bromodomain containing proteins, which biological function has not yet been elucidated. […] The interaction of BAZ2B with ISWI mediated by the BAZ1 motif has recently been described. […] The protocol is based on the AlphaScreen (PerkinElmer) displacement assay developed by NCGC [5], but uses the peptide ligand Biot-H3K14Ac, a high affinity binding partner for BAZ2B, in an AlphaScreen format. Although AlphaScreen has significant advantages with its utility in a variety of epigenetic target assays, the primary screening data provided in this deposition should be used with caution due to the prevalence of screening artifacts. The top compound concentration tested was 110uM in this assay, which increases number of actives and potential artifacts. An AlphaScreen counterscreen is highly recommended to be run against any putative actives to eliminate non-specific artifacts. Alternatively, one can use other AlphaScreen assays in PubChem to filter out promiscuous hits. Eberharter, A. et al. ACF1 improves the effectiveness of nucleosome mobilization by ISWI through PHD-histone contacts. The EMBO journal 23, 4029-4039. 2004. PMID: 15457208 [2] Jones, M.H. et al. A novel family of bromodomain genes. Genomics 63, 40-45. 2000. PMID: 10662543 [3] Yasgar, et al. Compound Management for Quantitative High-Throughput Screening. JALA. 2008 Apr;13(2):79-89. PMID: 18496600 [4] Inglese, et al. Quantitative high-throughput screening: a titration-based approach that efficiently identifies biological activities in large chemical libraries. Proc Natl Acad Sci. 1;103(31):11473-8. 2006. PMID: 16864780 [5] Quinn et al. A chemiluminescence-based method for identification of histone lysine methyltransferase inhibitors. Mol Biosyst 6(5): 782-8. 2010. PMID: 20567762 [6] Baell,Holloway. New substructure filters for removal of pan assay interference compounds (PAINS) from screening libraries and for their exclusion in bioassays. J Med Chem. 53(7):2719-40. 2010. PMID: 20131845 NIH Molecular Libraries Probe Production Network [MLPCN] NIH Chemical Genomics Center [NCGC] Structural Genomics Consortium (SGC) NIH Grant: 5U54 MH084681-02
To each well of a 1,536w plate, 2ul of BAZ2B protein (final 50nM) and 1ul biotinylated histone peptide acetylated at Lys14 [b-H3(5-23)K14Ac] (final 50nM) were added in 1x PBS buffer, pH 7.4, containing 0.01% Tween-20, using a nanoliter dispenser. Formation of a protein-peptide complex proceeded at room temperature for 30 min. A Kalypsys pin-tool was employed to transfer 23 nL of library compound solution in DMSO to each well. Following a 30 min incubation of the protein-peptide complex with compounds at room temperature, a mixture of 40 ug/mL each streptavidin-coated donor and nickel chelate acceptor AlphaScreen beads (final 10 ug/mL) were added in a 1ul dispense for a final volume of 4ul. A brief centrifugation followed (1000rpm, 1 min) and were then incubated protected from the light for 20 min at room temperature. Plates were read on an EnVision multilabel plate reader using the 1,536 plate HTS AlphaScreen aperture (excitation time 80 ms, measurement time 240 ms).
Potency is read from the fitted curve at half-maximal effect.

Bromodomain adjacent to zinc finger domain protein 2B (Homo sapiens), sequence (Q9UIF8 whole entry, looked up, the tested form may be a part): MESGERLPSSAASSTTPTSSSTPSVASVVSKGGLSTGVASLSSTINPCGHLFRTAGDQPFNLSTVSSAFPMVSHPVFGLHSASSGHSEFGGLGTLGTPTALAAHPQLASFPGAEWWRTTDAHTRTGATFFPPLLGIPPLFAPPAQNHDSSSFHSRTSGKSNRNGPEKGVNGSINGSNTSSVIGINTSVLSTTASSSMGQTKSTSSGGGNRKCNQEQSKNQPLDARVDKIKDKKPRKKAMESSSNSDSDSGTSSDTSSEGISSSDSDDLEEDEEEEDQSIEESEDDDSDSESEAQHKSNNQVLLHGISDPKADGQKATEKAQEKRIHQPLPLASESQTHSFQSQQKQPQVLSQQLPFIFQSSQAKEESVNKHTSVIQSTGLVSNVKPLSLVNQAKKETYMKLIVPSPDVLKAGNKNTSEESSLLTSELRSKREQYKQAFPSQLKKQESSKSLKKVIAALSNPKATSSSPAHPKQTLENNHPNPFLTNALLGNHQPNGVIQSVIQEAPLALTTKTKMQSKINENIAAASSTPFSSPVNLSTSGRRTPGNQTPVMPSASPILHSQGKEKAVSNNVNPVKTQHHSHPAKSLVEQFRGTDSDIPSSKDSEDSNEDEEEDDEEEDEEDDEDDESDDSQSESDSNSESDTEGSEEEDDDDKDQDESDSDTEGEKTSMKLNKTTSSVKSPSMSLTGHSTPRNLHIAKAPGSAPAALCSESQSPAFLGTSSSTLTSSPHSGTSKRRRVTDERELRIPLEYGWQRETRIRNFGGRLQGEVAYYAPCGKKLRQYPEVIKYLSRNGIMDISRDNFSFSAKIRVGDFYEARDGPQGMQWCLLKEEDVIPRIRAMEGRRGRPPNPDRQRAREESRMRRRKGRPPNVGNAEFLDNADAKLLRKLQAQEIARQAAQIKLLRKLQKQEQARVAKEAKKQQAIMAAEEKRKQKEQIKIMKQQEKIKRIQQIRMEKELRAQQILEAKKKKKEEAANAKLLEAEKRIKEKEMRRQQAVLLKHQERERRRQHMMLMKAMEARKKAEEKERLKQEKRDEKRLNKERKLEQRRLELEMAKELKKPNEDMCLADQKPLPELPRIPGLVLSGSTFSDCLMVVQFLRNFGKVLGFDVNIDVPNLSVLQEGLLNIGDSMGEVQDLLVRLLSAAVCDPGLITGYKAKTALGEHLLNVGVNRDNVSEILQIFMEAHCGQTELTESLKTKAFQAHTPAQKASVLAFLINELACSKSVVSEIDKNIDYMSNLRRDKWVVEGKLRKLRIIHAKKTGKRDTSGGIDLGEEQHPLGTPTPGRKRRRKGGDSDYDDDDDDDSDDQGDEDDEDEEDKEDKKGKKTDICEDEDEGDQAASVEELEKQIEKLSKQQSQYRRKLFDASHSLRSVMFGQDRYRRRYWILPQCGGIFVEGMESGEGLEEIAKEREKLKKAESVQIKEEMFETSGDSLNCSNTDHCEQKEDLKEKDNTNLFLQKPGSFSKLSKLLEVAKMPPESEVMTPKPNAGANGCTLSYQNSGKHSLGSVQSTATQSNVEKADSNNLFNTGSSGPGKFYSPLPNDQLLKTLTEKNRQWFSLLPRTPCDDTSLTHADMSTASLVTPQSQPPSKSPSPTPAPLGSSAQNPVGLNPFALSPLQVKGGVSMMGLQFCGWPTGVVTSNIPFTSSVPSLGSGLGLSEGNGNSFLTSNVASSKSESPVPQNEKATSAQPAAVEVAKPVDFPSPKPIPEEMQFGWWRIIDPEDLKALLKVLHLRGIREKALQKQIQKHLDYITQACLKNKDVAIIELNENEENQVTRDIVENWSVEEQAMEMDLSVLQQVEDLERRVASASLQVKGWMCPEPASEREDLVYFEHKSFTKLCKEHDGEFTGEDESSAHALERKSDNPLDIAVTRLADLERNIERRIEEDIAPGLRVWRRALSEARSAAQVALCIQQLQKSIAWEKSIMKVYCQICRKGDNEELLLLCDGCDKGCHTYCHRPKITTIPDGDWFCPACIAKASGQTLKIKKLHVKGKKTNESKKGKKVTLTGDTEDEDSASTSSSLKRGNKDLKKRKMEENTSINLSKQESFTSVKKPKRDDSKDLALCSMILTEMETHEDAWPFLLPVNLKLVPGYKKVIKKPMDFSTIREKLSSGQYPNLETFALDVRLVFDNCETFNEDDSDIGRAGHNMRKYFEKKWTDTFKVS

SMILES	Potency
Cc1ccc(-n2ncc(C(=O)N(C)Cc3ccccc3)c2-n2cccc2)cc1	inactive
CCOc1ccc(C(=O)Nc2ccc3nc4c(c(Nc5ccccc5OC)c3c2)CCCC4)cc1	17.8 µM (active)
CC1CCC(NC(=O)CNC(=O)c2ccc3ccccc3c2)CC1 (stereo not drawn)	inactive
CCCCOc1ccc(CN2C(=O)C(=O)c3cc(Br)cc(C)c32)cc1OC	6.31 µM (active)
CCOCCCNCc1cc(Br)ccc1OCC	inactive
O=C(NCc1ccccc1Cl)C1=Cc2cc(Br)ccc2OC1	inactive
Cc1csc(Nc2ccc(Cl)cc2)[n+]1-c1ccc(Cl)cc1	12.6 µM (active)
Cc1cc(OCCCC(=O)NCCN2C(=O)S/C(=C\c3cccnc3)C2=O)ccc1Cl	inactive
COc1cccc(NC(=O)CN2CCN(c3nc(-c4cccc(OC)c4)cs3)CC2)c1	inactive
COc1ccc2oc(-c3ccc(C)c(NC(=O)c4sc5ccccc5c4Cl)c3)nc2c1	inactive
N#Cc1nc(/C=C/c2ccc(F)cc2)oc1NC1CCCCC1	inactive
CCCn1c2ccccc2c2cnn(CC(=O)N3CCCC(C(=O)OCC)C3)c(=O)c21 (stereo not drawn)	inactive
CCC(=O)N1CCc2cc(Br)cc(S(=O)(=O)CCC(=O)NCCc3ccc(OC)c(OC)c3)c21	inactive
O=C(O)c1cccc(NC(=S)N/N=C/c2c[nH]c3ccccc23)c1	inactive
Cc1ccccc1Nc1scc(-c2ccc(Br)cc2)[n+]1-c1ccccc1C	11.2 µM (active)
O=C(Cn1c(=O)n(-c2ccc(F)cc2)c(=O)c2sccc21)Nc1cccc(C(F)(F)F)c1	inactive
NS(=O)(=O)c1ccc(CNC(=O)c2cnccn2)cc1	inactive
Cc1c(CCC(=O)O)c(=O)oc2cc(OCc3ccc(Br)cc3)ccc12	inactive
Cc1ncc(CO)c(/C=N/NC(=O)c2cccc(S(=O)(=O)N3CCCC3)c2)c1O	28.2 µM (active)
COc1ccc(C2C(C#N)=C(N)N(c3ncn[nH]3)C3=C2C(=O)CCC3)cc1 (stereo not drawn)	79.4 µM (active)
COC(=O)c1ccc(NC(=S)NN2CCOCC2)cc1	inactive
COc1ccc(C(=O)C2CCCN(Cc3ccc4nonc4c3)C2)c(C)c1 (stereo not drawn)	inactive
CCCCc1nn2c(=O)cc(COC(=O)c3ccccc3NC(=O)C(C)(C)C)nc2s1	inactive
CC1(C)N=C(SCc2ccccc2Cl)c2ccccc2N1	inactive
Cc1cc(C)cc(NC(=O)CN2C(=O)c3ccccc3C2=O)c1	inactive
N#Cc1ccccc1Cn1cnc2nc3c(cc2c1=O)CCCC3	inactive

SMILES	Potency
O=C(c1ccncc1)N1CCN(c2ccc3ccccc3n2)CC1	inactive
CCN(CC)c1ccc(NS(=O)(=O)c2cc(-c3cc(C)no3)ccc2C)c(C)c1	11.2 µM (active)
COc1ccccc1CNC(=O)CCn1c(=O)c2ccccc2n(CC(=O)Nc2ccc(Br)cc2F)c1=O	inactive
CCCCNC(=O)C1CCCN(c2nnc(C)c3c(C)n(-c4ccc(Cl)cc4)nc23)C1 (stereo not drawn)	inactive
CCOC(=O)c1c(C)[nH]c(C)c1S(=O)(=O)N(C)CC(=O)N1CCN(c2ccccc2)CC1	inactive
COCCCNC(=O)Cn1cc(/C=C(\C#N)C(=O)N2CCN(c3ccccc3)CC2)c2ccccc21	inactive
CCOC(=O)c1c(-c2ccc(OC)cc2)oc2ccc(OCc3ccc(C(=O)OC)cc3)cc12	inactive
Cc1ccccc1CS(=O)(=O)CC1Nc2ccc(C(=O)NCc3ccc(Cl)cc3)cc2NC1=O (stereo not drawn)	inactive
O=C(CCS(=O)(=O)c1ccc2c(c1)NC(=O)CO2)Nc1cccc(C(F)(F)F)c1	inactive
Cc1ccc(Cl)cc1N(C)C(=O)C1CCCN(c2ncnc3onc(-c4ccc(F)cc4)c23)C1 (stereo not drawn)	inactive
COc1ccc(N2CCN(S(=O)(=O)CCNC(=O)C(c3ccccc3)c3ccccc3)CC2)cc1	inactive
COc1cc(C(=O)NCC(c2ccc(Cl)cc2)N2CCOCC2)cc(OC)c1OC (stereo not drawn)	inactive
CCc1ccccc1NC(=O)CSc1nc(C)c(C(=O)Nc2ccccc2)c(-c2ccc(Cl)cc2)c1C#N	inactive
COc1ccc(C)cc1NC(=O)COCc1cc(-c2cccs2)on1	inactive
Cc1ccccc1Nc1nc(N)nc(CN2CCN(c3ccccn3)CC2)n1	50.1 µM (active)
COc1ccccc1NC(=O)c1oc2ccccc2c1NC(=O)C(C)C	inactive
Cc1ccc(NC(=O)c2oc3ccc(S(=O)(=O)N4CCCCC4)cc3c2C)cc1Cl	inactive
Cc1ccccc1NC(=O)c1ccccc1NS(=O)(=O)c1cccc2cccnc12	inactive
COc1cccc(C(=O)NCc2ccc3c(c2)CCN3C(=O)c2ccncc2)c1	inactive
CC(C)CC(=O)NCC(c1ccc2c(c1)OCO2)N1CCN(c2ccc(F)cc2)CC1 (stereo not drawn)	inactive
COc1ccc(NC(=O)NC(C)c2c(-n3cccc3)sc(C)c2C)cc1OC (stereo not drawn)	35.5 µM (active)
CCOc1ccc(S(=O)(=O)N2CCCCCC2)c2ccccc12	inactive
COc1ccccc1OCCNCC(O)COc1cccc2[nH]c3ccccc3c12 (stereo not drawn)	39.8 µM (active)
CN(C)c1ccc(/C=C/C(=O)c2ccc(C(C)(C)C)cc2)cc1[N+](=O)[O-]	8.91 µM (active)
COc1cc(OC)cc(C(=O)NCCc2csc3nc(-c4ccccc4F)nn23)c1	inactive
N#Cc1ccc(OCc2nnc(-c3ccc([N+](=O)[O-])cc3)o2)cc1	inactive

SMILES	Potency
NS(=O)(=O)c1ccc(NC(=O)COc2ccc(S(=O)(=O)NC3CCCCC3)cc2)cc1	inactive
Cc1ccc(CN2C(=O)N/C(=C/c3cc(C)n(-c4ccccn4)c3C)C2=O)cc1	inactive
CCc1ccc2nc(N(CCCN(C)C)C(=O)c3ccc4c(c3)OCCO4)sc2c1	inactive
Cc1ccc(NC(=O)CCN2C(=O)c3ccccc3C2=O)cc1C	inactive
COc1ccccc1-n1c(-c2ccc(C)cc2)cn2c3c(=O)n(C)c(=O)n(C)c3nc12	inactive
c1ccc2c(CSCc3nc4ccccc4[nH]3)cccc2c1	inactive
Cc1ccc(C(=O)NNc2ncnc3ccccc23)cc1	56.2 µM (active)
Cc1cccc(C(=O)N2CCc3c([nH]c4ccccc34)C2CC(C)C)n1 (stereo not drawn)	inactive
CC(C)Sc1oc(-c2cccs2)nc1S(=O)(=O)c1ccc(Cl)cc1	inactive
COc1ccc(-c2nn3c(=O)cc(CN4CCN(C(=O)c5ccc(OC)c(OC)c5)CC4)nc3s2)cc1	inactive
Cc1ccc(-c2nc(CS(=O)(=O)CC(=O)NCc3ccccc3Cl)c(C)o2)cc1	inactive
CCOCCCNC(=O)c1c(NC(=O)Cc2coc3ccc(C)cc23)sc2c1CCC2	inactive
COCCNC(=S)N/N=C/c1c(C)[nH]c2ccccc12	inactive
CC1Cc2ccccc2N1CC(=O)Nc1ccc(S(N)(=O)=O)cc1 (stereo not drawn)	79.4 µM (active)
Cc1ccc(S(=O)(=O)NCc2nc3nc(C)cc(C)n3n2)cc1	inactive
O=C(CN1C(=O)COc2ccccc21)Nc1ccc(F)cc1	28.2 µM (active)
COc1cccc(C2Nc3cccc4cccc(c34)N2)c1	35.5 µM (active)
CCOc1ccc(CNCc2c(C(=O)O)c(C)n(Cc3cccc(OC)c3)c2C)cc1OC	inactive
Cc1cccc(N2CCN(C(=O)c3cc4c(=O)oc5ccccc5c4s3)CC2C)c1 (stereo not drawn)	inactive
CCc1ccc(CNCc2c(C(=O)O)n(Cc3ccc(F)cc3Cl)c3cc(OC)ccc23)cc1	inactive
Cc1ccc(NC2=C(c3ccc(C(F)(F)F)cc3)C(=O)c3ccccc32)cc1F	inactive
O=C(CN1CCN(c2ccc(F)cc2)CC1)Nc1ccccc1	inactive
N#Cc1nc(COc2ccc(Cl)cc2)oc1N1CCCC1	39.8 µM (active)
Cc1csc(=NC(=O)c2ccccc2)n1CCO	inactive
COCc1ccc(C(=O)N2CCc3c([nH]c4ccccc34)C2c2ccccn2)s1 (stereo not drawn)	35.5 µM (active)
Cc1ccc(Cl)cc1N(C)C(=O)Cn1nc(Cc2cccnc2)c2ccccc2c1=O	inactive

SMILES	Potency
Cc1csc(NC(=O)CN2CCCCCC2)n1	50.1 µM (active)
O=C(NCCCc1ccccc1)c1ccc2c(c1)sc1nc(-c3ccc(F)cc3)cn12	inactive
COc1ccc(NC(=O)Cn2c(=O)cc(C)c3c(C)nn(-c4cccc(Cl)c4C)c32)cc1OC	inactive
Cc1ccc(C(=O)O)cc1-c1ccc(/C=C2\SC(=O)N(CC(=O)Nc3ccc4c(c3)OCO4)C2=O)o1	11.2 µM (active)
COc1ccc(-c2nnc(SCC(=O)Nc3ccccc3C)o2)cc1OC	inactive
CN(CC1CCCO1)S(=O)(=O)c1ccc(C(=O)Nc2ccc([N+](=O)[O-])cc2)cc1 (stereo not drawn)	inactive
O=C(COc1ccc(/C=N/NS(=O)(=O)c2ccccc2)cc1)NCCc1ccccc1	inactive
COc1cc(C(=O)NC(=S)NCc2ccco2)cc(OC)c1OC	inactive
CC(C)c1ccc(NC(=O)c2cc(S(=O)(=O)N3CCc4ccccc4C3)ccc2F)cc1	inactive
Cc1ccc(OCCn2c(CNc3ccccc3C)nc3ccccc32)cc1	inactive
Cc1c(-c2nsc(NC(=O)c3cccc(Cl)c3)n2)nnn1-c1ccccc1C(F)(F)F	inactive
Cc1ccc(-n2c(=O)c3cccnc3n2CC(=O)NCc2ccc(F)cc2)cc1C	inactive
O=C(NCCN1C(=O)S/C(=C\c2cccnc2)C1=O)c1cccc(OC(F)F)c1	inactive
Cc1ccc(Oc2c(C(F)(F)F)oc3c(CN4CCCCC4)c(O)ccc3c2=O)cc1	inactive
Cc1ccccc1CSc1nnc(-c2ccccn2)n1N	28.2 µM (active)
O=C(CSc1oc(-c2ccccc2)nc1S(=O)(=O)c1ccc(Br)cc1)NC1CCCCC1	inactive
CC(=O)c1ccc(NC(=O)CSc2nnc(NC(=O)Nc3ccccc3)s2)cc1	inactive
COc1ccc(N2C(=O)CSC23C(=O)N(Cc2cccc(F)c2)c2ccccc23)cc1Cl (stereo not drawn)	inactive
CC1CCN(S(=O)(=O)c2nnc(NC(=O)COc3ccccc3F)s2)CC1	inactive
C/C(=N\NC(N)=S)c1cccnc1	inactive
Cc1ccc(-c2nn(CCC(=O)Nc3ccc(Cl)c(Cl)c3)c(=O)c3ccccc23)cc1	inactive
CCCCN(C)S(=O)(=O)c1ccc(C(=O)Nc2sc3c(c2C(N)=O)CC(C)(C)NC3(C)C)cc1	inactive
COc1ccccc1-c1nc(C(F)(F)F)c(OC)o1	inactive
CCCOc1cccc(C(=O)Nc2cccc(NC(=O)c3ccc(C(C)(C)C)cc3)c2)c1	inactive
COc1ccc(-n2nnc(-c3nsc(NC(=O)c4ccc(C)c(C)c4)n3)c2C)cc1Cl	inactive
